Source: PubChem BioAssay (National Center for Advancing Translational Sciences (NCATS))
A selection: hits, their analogues and other compounds. The true share with any hit is near 8.8%.
IL1B secr inh = qHTS for Inhibitors of Inflammasome Signaling: IL-1-beta AlphaLISA Primary Screen; AID 743279, 2014; actives 4.7% (n = 360,000); THP-1 LPS/ATP IL-1B secretion, AlphaLISA, 16 h; active compounds read low; activity change, % at 57.5 µM; in the data active = activity change below about -50%; inconclusive = mostly about -30% to -49%
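THP-1 cells pretreated 1 hr with compounds (up to 57.5 uM final), then stimulated with LPS (250 ng/mL final) plus ATP (1.25 mM final); secreted IL-1B measured by AlphaLISA after 16 hr, decreased signal indicating inhibition.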
HT1080 IDH1KD tx = qHTS for induction of synthetic lethality in tumor cells producing 2HG: qHTS for the HT-1080-IDH1KD cell line; actives 2% (n = 360,000); AID 686971, 2013; Potency, µM (doses to about 46.1 µM), without a hit: top-dose activity, negative = toxicity, usual class: cytotoxic; HT-1080 IDH1 knockdown viability, ATP luminescence, 48 h;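 note: potency is the fitted concentration of half-maximal effect; 0% = DMSO wells and -100% = cell-free medium wells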
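Knockdown cells (IDH1KD HT-1080) received compounds 2 h after plating at 750 cells/well and were kept 48 h at 37 °C in 5% FBS RPMI. A CellTiter-Glo luminescence read gave % activity for curve fitting.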
HT1080-NT tox = qHTS for induction of synthetic lethality in tumor cells producing 2HG: qHTS for the HT-1080-NT fibrosarcoma cell line; HT-1080-NT fibrosarcoma viability, CellTiter-Glo ATP luminescence, 48 h; Potency, µM (doses to about 46.1 µM), for the others: at the top dose activity, negative = less viability, hits mostly cytotoxic; actives 1.6% (n = 360,000); AID 686970, 2013;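 note: NT is the 2HG producing partner of a matched IDH1 knockdown line; potency is the fitted concentration of half-maximal effect; 0% = DMSO-treated cells and -100% = media-only wells without cells; nearly all actives have a fitted effect of over 55% in size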
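HT-1080-NT; 750 cells/well; 5% FBS RPMI; 48 h compound, 37 degrees C; CellTiter-Glo luminescence; curve fitting and curve-class assignment.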
KB-3-1 cytotox = qHTS assay for MDR1-selective chemotherapeutics: Primary screen using the parental adenocarcinoma cell KB-3-1; AID 1347075, 2019; KB-3-1 viability, CellTiter-Glo ATP luminescence, 72 h; actives 1.4% (n = 400,000); Potency, µM (titrated, usually from 46.1 µM), actives largely listed as cytotoxic; note: potency is the fitted concentration of half-maximal effect; nearly all actives have a fitted effect of over 60% in size
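Cytotoxicity in the drug-sensitive parental line KB-3-1 was scored as loss of CellTiter-Glo luminescence following 72 h incubation with compound. Values come from curve fitting of normalized concentration-response data.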
KB-V1 cytotox = qHTS assay for MDR1-selective chemotherapeutics: Primary screen using the drug-selected MDR subline cells KB-V1 | AID 1347076, 2019 | KB-V1 MDR cells viability, CellTiter-Glo, 72 h | Potency, µM (top dose mostly 46.1 µM), hits mostly cytotoxic | actives 3.4% (n = 400,000); note: potency is the fitted concentration of half-maximal effect; nearly all actives have a fitted effect of over 60% in size
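In this primary screen, KB-V1 cells overexpressing P-gp are incubated with library compounds (lowest to highest concentration) for 72 h at 37 degrees C before a luminescent ATP viability read.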
An asterisk follows results filed as active; [ ] = dose if it differs, or a comment. Unless noted, calls come from the whole dose curve; as a rule, active = well fitted curve in the direction sought with a large enough effect; inconclusive = small, poorly fitted or top-dose-only effect, or another doubt; inactive = no such curve, though single readings can be large; an effect the other way counts as inactive or inconclusive. Unless noted, % is set by controls: 0 for no effect and ±100 for the full control effect.

O=c1cc(-c2ccc(F)cc2)oc2ccccc12 was read as IL1B secr inh 23.1, HT1080 IDH1KD tx -2.2%, HT1080-NT tox -2.7%, KB-3-1 cytotox inconclusive and KB-V1 cytotox 13µM*.
COc1ccc([C@H]2C[C@@H](O)[C@H](n3cc(-c4ccc(F)cc4)nn3)CN2C(=O)C2CCCCC2)cc1 was read as IL1B secr inh 21.8, HT1080 IDH1KD tx -10.5%, HT1080-NT tox -2.5%, KB-3-1 cytotox inactive and KB-V1 cytotox inactive.
For CCOc1cc(Br)c(C=O)cc1OCC the results were IL1B secr inh 84.1, HT1080 IDH1KD tx 32.6µM*, HT1080-NT tox 25.9µM*, KB-3-1 cytotox inconclusive and KB-V1 cytotox inactive.
CN(C)CCSc1nnc(-c2ccccc2)o1 was read as IL1B secr inh -19.1, HT1080 IDH1KD tx 11.0%, HT1080-NT tox 14.7%, KB-3-1 cytotox inactive and KB-V1 cytotox inactive.
Screening O=C1c2ccccc2NC(c2ccc(-c3ccc(Br)cc3)o2)N1O (stereo unspecified) returned IL1B secr inh 100.6, HT1080 IDH1KD tx 11.2µM*, HT1080-NT tox 7.94µM*, KB-3-1 cytotox inconclusive and KB-V1 cytotox inconclusive.
Screening COc1cccc(NC(CNS(=O)(=O)c2ccc(C)cc2)c2ccccc2)c1 (stereo unspecified) returned KB-3-1 cytotox inconclusive and KB-V1 cytotox 18.4µM*.
`C[C@@H]1CCCCO[C@H](CN(C)C(=O)C2CCCCC2)[C@@H](C)CN([C@H](C)CO)C(=O)c2cc(N(C)C)ccc2O1` gave IL1B secr inh -16.6, HT1080 IDH1KD tx 13.8%, HT1080-NT tox 5.8%, KB-3-1 cytotox inactive and KB-V1 cytotox inactive.
`CC(=O)N1CCc2c(sc(NC(=O)CS(=O)(=O)c3ccc(F)cc3)c2C#N)C1` gave IL1B secr inh 58.9, HT1080 IDH1KD tx -28.8%, HT1080-NT tox -26.5%, KB-3-1 cytotox inconclusive and KB-V1 cytotox inactive.
COc1ccc(C2=CCCCCC2)c(OC)c1OC was read as IL1B secr inh -4.6, HT1080 IDH1KD tx 0.0%, HT1080-NT tox 0.0%, KB-3-1 cytotox inactive and KB-V1 cytotox inactive.
CC(c1ccc(F)cc1)n1cc(C(=O)NCCN(C)C)nn1 (stereo unspecified) was read as IL1B secr inh 13.0, HT1080 IDH1KD tx 2.0%, HT1080-NT tox 4.2%, KB-3-1 cytotox inactive and KB-V1 cytotox inactive.
For COc1ccc(-n2nc(C(=O)NCC(=O)NCCCN3CCOCC3)c3ccccc3c2=O)cc1OC the results were IL1B secr inh 4.4, HT1080 IDH1KD tx 10.2%, HT1080-NT tox 12.2%, KB-3-1 cytotox inactive and KB-V1 cytotox inactive.
Screening CCCCC(=O)NC(c1ccc(N(C)C)cc1)c1ccc2cccnc2c1O (stereo unspecified) returned IL1B secr inh 116.4, HT1080 IDH1KD tx inconclusive, HT1080-NT tox inconclusive, KB-3-1 cytotox inconclusive and KB-V1 cytotox inconclusive.
Screening OCCN=c1cc(-c2ccccc2)oc2ccc(Cl)cc12 returned IL1B secr inh -70.3*, HT1080 IDH1KD tx -26.1%, HT1080-NT tox -29.9%, KB-3-1 cytotox inconclusive and KB-V1 cytotox 16.4µM*.
COc1ccc(-c2ccc(SCC(=O)Nc3cccc(C(C)=O)c3)nn2)cc1OC was read as IL1B secr inh -86.1*, HT1080 IDH1KD tx -19.4%, HT1080-NT tox 0.0%, KB-3-1 cytotox inactive and KB-V1 cytotox inconclusive.
`COC(=O)[C@]12CCCCC=C1N(Cc1ccc3c(c1)OCO3)C(=O)[C@H](CC(=O)NCc1cccc3ccccc13)C2` gave IL1B secr inh -11.1, HT1080 IDH1KD tx -19.0%, HT1080-NT tox inconclusive, KB-3-1 cytotox inconclusive and KB-V1 cytotox 23.1µM*.
For O=C(COc1ccc([N+](=O)[O-])cc1)NNC(=O)Nc1cccc(F)c1 the results were IL1B secr inh 5.5, HT1080 IDH1KD tx -18.3% and HT1080-NT tox -12.2%.
Screening CN(CCOc1ccc(Cl)cc1)CC(=O)Nc1ccc(OC(F)F)cc1 returned IL1B secr inh -4.7, HT1080 IDH1KD tx -16.8%, HT1080-NT tox -25.5%, KB-3-1 cytotox inactive and KB-V1 cytotox inactive.
For Cc1[nH]n(-c2ccccc2)c(=O)c1C=Nc1cccc2cccnc12 the results were IL1B secr inh 55.9, HT1080 IDH1KD tx inconclusive, HT1080-NT tox -21.3%, KB-3-1 cytotox inconclusive and KB-V1 cytotox 18.4µM*.
`COc1ccc(C2CC(C)(c3ccc(OC)cc3)Nc3ccccc3N2)cc1` (stereo unspecified) gave IL1B secr inh -11.0, HT1080 IDH1KD tx inconclusive, HT1080-NT tox inconclusive, KB-3-1 cytotox 20.6µM* and KB-V1 cytotox inconclusive.
For COc1ccc(OC)c(CN2C(=O)CN(S(C)(=O)=O)CC2(C)C(=O)Nc2c(C)cccc2C)c1 (stereo unspecified) the results were IL1B secr inh -8.3, HT1080 IDH1KD tx 2.9%, HT1080-NT tox 9.1%, KB-3-1 cytotox inactive and KB-V1 cytotox inactive.
`COc1ccccc1CNC(=O)COc1cc2c(c3oc(=O)cc(C)c13)CCC(C)(C)O2` gave IL1B secr inh -60.8*, HT1080 IDH1KD tx -14.4%, HT1080-NT tox -1.0%, KB-3-1 cytotox inactive and KB-V1 cytotox 16.4µM*.
For COc1ccc(N(CC(=O)Nc2ccc(F)cc2)S(=O)(=O)c2ccccc2[N+](=O)[O-])c(OC)c1 the results were IL1B secr inh -59.6*, HT1080 IDH1KD tx -0.4%, HT1080-NT tox 3.6%, KB-3-1 cytotox inactive and KB-V1 cytotox inactive.
Screening COc1ccc2nc(NC(=O)CCc3cc(OC)c(OC)c(OC)c3)sc2c1 returned IL1B secr inh -62.7*, HT1080 IDH1KD tx -0.4%, HT1080-NT tox -0.7%, KB-3-1 cytotox inactive and KB-V1 cytotox 20.6µM*.
`CCC(C)(C)C1CCC2(CC1)NC(=O)N(CC(=O)NCCOc1ccccc1)C2=O` (stereo unspecified) gave IL1B secr inh -19.2, HT1080 IDH1KD tx -14.9%, HT1080-NT tox -3.0%, KB-3-1 cytotox inconclusive and KB-V1 cytotox inconclusive.
Screening O=[N+]([O-])c1cccc(N/N=C/c2ccc(N3CCOCC3)cc2)c1 returned IL1B secr inh -63.3*, HT1080 IDH1KD tx inconclusive, HT1080-NT tox -22.8%, KB-3-1 cytotox inactive and KB-V1 cytotox inconclusive.
`Cc1c(C(=O)O)[nH]c2c1C(=O)CC(c1ccc(C(C)(C)C)cc1)C2` (stereo unspecified) gave IL1B secr inh 12.3, HT1080 IDH1KD tx 16.5%, HT1080-NT tox 16.9%, KB-3-1 cytotox inactive and KB-V1 cytotox inactive.
Screening O=C(/C=C/c1ccccc1)NCCSCc1ccc(Cl)cc1 returned IL1B secr inh 10.1, HT1080 IDH1KD tx 8.0%, HT1080-NT tox 0.1%, KB-3-1 cytotox inactive and KB-V1 cytotox inactive.
Screening COc1cc(/C=C2/SC(=S)N(Cc3ccccc3)C2=O)ccc1O returned IL1B secr inh -82.3*, HT1080 IDH1KD tx -7.7%, HT1080-NT tox -12.9%, KB-3-1 cytotox inconclusive and KB-V1 cytotox inactive.
